This is part of a sample that, as a whole, favours compounds with a hit. Of some 83,000 tested, about 20% had one in any assay.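 48-hour exposure, single concentration, 96-well plates; percent growth endpoint where 0 means no net growth. Active: below 10.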 Unmarked numbers belong to inactive results. Active and inactive are the calls of the source.

Among the test systems are T-47D breast; BT-549 breast; MDA-MB-435 melanoma; SW-620 colon; MCF7 breast; HCT-116 colon; HCC-2998 colon; KM12 colon.
Experiment in all cases: NCI-60 one-dose screen, 48 h (100 = growth as untreated, 0 = no growth, -100 = all killed)
What all share (conditions): 10 µM unless noted

As for `Cc1c2ccncc2c(C)c2c1c1ccccc1n2CCCCCC(=O)O`, the growth was 86.5% in the experiment with T-47D breast; 89.4% with BT-549 breast; 99.2% in the experiment on MDA-MB-435 melanoma; 82.4% with SW-620 colon; 77.6% in the experiment on MCF7 breast; 75.8% with HCT-116 colon. Besides, the values for the growth in the experiment with HCC-2998 colon and with KM12 colon were 104% and 82.3%, respectively.

In the case of `CCOC(=O)c1c(NC(=S)Nc2ccc([N+](=O)[O-])cc2)sc2c1CCCCC2`, the growth was 58.9% in the experiment on T-47D breast; 86.3% in the experiment with BT-549 breast; 88.2% in the experiment on MDA-MB-435 melanoma; 98.8% in the experiment on SW-620 colon; 70.1% in the experiment on MCF7 breast; 70.5% in the experiment on HCT-116 colon. The growth with HCC-2998 colon is 96.8%; with KM12 colon it was 72.2%.

Take `Cc1[nH]c(C(=O)Nc2ccc(C(N)=O)cc2OC(C)C)c(Cl)c1Cl`: the growth is 74.9% with T-47D breast; 95.4% with BT-549 breast; 105% in the experiment with MDA-MB-435 melanoma; 105% in the experiment with SW-620 colon; 88.7% in the experiment with MCF7 breast; 98.3% in the experiment with HCT-116 colon. In addition, the growth is 110% with HCC-2998 colon and 98.5% in the experiment on KM12 colon.

In the case of `O=C(O)/C=C\C(=O)Nc1ccc2c(c1)Cc1cc(F)ccc1-2`, the growth in the experiment with T-47D breast is 84.6%; in the experiment on BT-549 breast, 111%; in the experiment on MDA-MB-435 melanoma, 102%; in the experiment on SW-620 colon, 110%; in the experiment with MCF7 breast, 93.3%; with HCT-116 colon it was 92.1%. The growth with HCC-2998 colon is 97.6%; in the experiment on KM12 colon, 101%.

As to `CCOC(=O)C1=C(c2ccccc2)N=C2SC=C(c3cccc([N+](=O)[O-])c3)N2C1c1ccc(O)cc1` (stereo not given), the growth is 93.5% in the experiment on T-47D breast; 95.1% in the experiment with BT-549 breast; 101% with MDA-MB-435 melanoma; 97.6% in the experiment on SW-620 colon; 95.1% with MCF7 breast; 100% with HCT-116 colon. Further, the growth was 101% with HCC-2998 colon and 99.7% with KM12 colon.

Consider `N#CSCc1cc(Cl)c(CSC#N)cc1Cl`, for which the growth was 90% in the experiment with T-47D breast; 39.7% with BT-549 breast; 34.9% in the experiment on MDA-MB-435 melanoma; 20.6% in the experiment with SW-620 colon; 24.5% in the experiment on MCF7 breast; 34.7% in the experiment with HCT-116 colon. Further, the growth is 97% in the experiment on HCC-2998 colon and 85.5% in the experiment with KM12 colon.

Regarding `Cc1nc2ccccc2c(/C=C/c2ccc(Br)cc2)c1C(=O)/C=C/c1ccccc1`, the growth with T-47D breast was 10.1%; in the experiment on BT-549 breast, 21.7%; in the experiment on MDA-MB-435 melanoma it was -47.3% (active); in the experiment with SW-620 colon, 2.35% (active); in the experiment with MCF7 breast, 14%; with HCT-116 colon it was -49.1% (active). Besides, the growth in the experiment on HCC-2998 colon was -41.4% (active); in the experiment on KM12 colon, 7.65% (active).

In the case of `COC1CC(O)C2=C(CC3C(/C(C)=C\CC=C(C)C)CCC3(C)O2)C1=O` (stereo not given), the growth is 94.9% in the experiment on T-47D breast; 107% with BT-549 breast; 109% in the experiment with MDA-MB-435 melanoma; 104% in the experiment with SW-620 colon; 99.4% in the experiment on MCF7 breast; 98.9% in the experiment on HCT-116 colon. In addition, the results for the growth with HCC-2998 colon and in the experiment with KM12 colon were 105% and 107%, respectively.

In the case of `O=C(Oc1ccccc1)c1cc(O)c(O)c(O)c1`, the growth is 59.7% in the experiment on T-47D breast; 65.1% in the experiment on BT-549 breast; 53.3% in the experiment with MDA-MB-435 melanoma; 62.7% with SW-620 colon; 79.3% with MCF7 breast; 58.8% in the experiment on HCT-116 colon. Also, the values for the growth in the experiment on HCC-2998 colon and with KM12 colon were 68.5% and 74.7%, respectively.

`Cc1oc2ccc(O)c(CN3CCCCCC3)c2c1C(=O)Nc1ccc(C(F)(F)F)cc1`: the growth was 74% in the experiment with T-47D breast; 78.5% with BT-549 breast; 58.2% in the experiment on MDA-MB-435 melanoma; 67.4% with SW-620 colon; 48.1% with MCF7 breast; 32.7% in the experiment with HCT-116 colon. In addition, the figures for the growth in the experiment on HCC-2998 colon and in the experiment on KM12 colon were 11.2% and 65.5%, respectively.

On to `CC1OC(C(=O)N2CCN(CCO)CC2)CC1COC1CCCCC1` (stereo not given), for which the growth in the experiment on T-47D breast is 94.6% [50 µM]; with BT-549 breast, 90.2% [50 µM]; in the experiment with MDA-MB-435 melanoma, 103% [50 µM]; in the experiment with SW-620 colon, 101% [50 µM]; in the experiment with MCF7 breast it was 103% [50 µM]; in the experiment on HCT-116 colon it was 97% [50 µM]. Also, the growth with HCC-2998 colon is 109% [50 µM]; with KM12 colon, 101% [50 µM].

Consider `O=c1c2cccc3c(N4CCOCC4)ccc(c32)c2nc3ccccc3n12`, for which the growth was 38.1% in the experiment with T-47D breast; 93.8% in the experiment with BT-549 breast; 104% with MDA-MB-435 melanoma; 103% in the experiment on SW-620 colon; 24% with MCF7 breast; 87% in the experiment with HCT-116 colon. In addition, the growth in the experiment on HCC-2998 colon is 73.2%; in the experiment with KM12 colon, 78.1%.

As for `Brc1ccc(-c2nn(-c3ccccc3)cc2-c2nn[nH]n2)s1`, the growth in the experiment on T-47D breast is 89.6%; in the experiment with BT-549 breast, 93.2%; in the experiment on MDA-MB-435 melanoma it was 103%; with SW-620 colon, 97.1%; in the experiment on MCF7 breast it was 86.7%; in the experiment with HCT-116 colon it was 88.5%. Besides, the growth is 97.6% in the experiment with HCC-2998 colon and 99.7% in the experiment on KM12 colon.

Regarding `O=C1c2ccccc2-c2c1c1ccncc1c(=O)n2CCCn1ccnc1`, the growth with T-47D breast was 23.6%; in the experiment with BT-549 breast it was 46.7%; with MDA-MB-435 melanoma, 86.3%; in the experiment on SW-620 colon it was 18.7%; with MCF7 breast, 9.35% (active); with HCT-116 colon, 5.31% (active). In addition, the values for the growth in the experiment on HCC-2998 colon and with KM12 colon were 73.9% and 32.8%, respectively.

Turning to `Cc1c(C)c2c(c(C)c1OC(=O)CCC(=O)[O-])CCC(C)(CCCCCCCCCCC[P+](c1ccccc1)(c1ccccc1)c1ccccc1)O2` (stereo not given), the growth with T-47D breast is -41.6% (active); in the experiment on BT-549 breast, -60.2% (active); in the experiment with MDA-MB-435 melanoma it was -89% (active); with SW-620 colon it was 9.14% (active); in the experiment on MCF7 breast it was -28.2% (active); with HCT-116 colon, -9.97% (active). Further, the values for the growth with HCC-2998 colon and in the experiment on KM12 colon were -70.3% (active) and -87.7% (active), respectively.
